# Assay results taken from PubChem BioAssay (NCATS).
# Results filed as inconclusive are left out. A call without a number means that no potency is given here. Values without a mark were called inactive. Activity calls are given as the source filed them. The call rests on the fitted dose curve; in most records, active means well fitted curve in the direction sought with a large enough effect; inconclusive means small, poorly fitted or top-dose-only effect, or another doubt; inactive means no such curve, though single readings can be large; an effect the other way counts as inactive or inconclusive.
# Target: Rap guanine nucleotide exchange factor 4 (Homo sapiens) (UniProt Q8WZA2)
# Sequence (Q8WZA2 whole entry, looked up): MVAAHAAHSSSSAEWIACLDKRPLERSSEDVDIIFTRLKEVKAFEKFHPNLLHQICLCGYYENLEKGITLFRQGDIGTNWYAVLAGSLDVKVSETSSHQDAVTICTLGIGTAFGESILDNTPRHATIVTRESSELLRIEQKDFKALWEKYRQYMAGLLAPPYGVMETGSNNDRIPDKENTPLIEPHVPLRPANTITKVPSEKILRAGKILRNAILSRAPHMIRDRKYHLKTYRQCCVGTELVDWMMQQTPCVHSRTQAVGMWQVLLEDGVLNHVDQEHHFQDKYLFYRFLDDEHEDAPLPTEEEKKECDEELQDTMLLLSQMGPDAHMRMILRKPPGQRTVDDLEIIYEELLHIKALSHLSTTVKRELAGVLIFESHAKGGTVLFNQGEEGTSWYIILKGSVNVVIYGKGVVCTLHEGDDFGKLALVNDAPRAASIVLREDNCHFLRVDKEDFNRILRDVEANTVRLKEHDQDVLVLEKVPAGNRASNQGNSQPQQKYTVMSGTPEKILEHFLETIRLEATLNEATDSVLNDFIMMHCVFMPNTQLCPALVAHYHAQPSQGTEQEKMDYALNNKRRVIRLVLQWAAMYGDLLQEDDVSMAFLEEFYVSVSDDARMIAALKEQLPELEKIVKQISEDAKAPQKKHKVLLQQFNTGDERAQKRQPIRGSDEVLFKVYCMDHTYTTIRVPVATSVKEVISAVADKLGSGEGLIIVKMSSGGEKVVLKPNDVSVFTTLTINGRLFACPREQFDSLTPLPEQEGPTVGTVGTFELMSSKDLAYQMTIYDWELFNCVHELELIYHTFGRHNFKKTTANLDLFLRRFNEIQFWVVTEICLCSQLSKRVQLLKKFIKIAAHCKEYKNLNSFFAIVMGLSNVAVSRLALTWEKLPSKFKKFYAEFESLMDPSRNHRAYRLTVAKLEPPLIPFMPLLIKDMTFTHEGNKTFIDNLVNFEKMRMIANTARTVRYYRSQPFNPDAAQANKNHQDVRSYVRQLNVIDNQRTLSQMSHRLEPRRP
# Assay: Confirmatory qHTS for agonist of cAMP-regulated guanine nucleotide exchange factor 4 (EPAC2) (AID 1645884);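 further: nucleotide exchange releases bodipy-GDP from Rap1 and this lowers its fluorescence; nearly all actives have a fitted effect of over 65% in size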
# Conditions: EPAC2 GEF activity, Rap1B-BODIPY-GDP fluorescence; series mostly up to 154 µM
SMILES,Potency,activation
O=C(NCc1ccc2c(c1)CCN2C(=O)c1ccccc1)Nc1cccc(C(F)(F)F)c1,inactive,–
Cc1cccc(NC(=O)CSCC(=O)Nc2cccc(S(=O)(=O)N3CCCCCC3)c2)c1,–,"8.94% [at 17.1 µM, percent relative to cAMP agonist control]"
CCOc1cccc(CNc2ccc(O)cc2)c1OCc1ccc(Cl)cc1Cl,inactive,–
COc1ccc(C(=O)CC2(O)C(=O)N(Cc3cccc(C(F)(F)F)c3)c3ccccc32)cc1 (centres undefined),inactive,–

# Target: Rap guanine nucleotide exchange factor 4 (Homo sapiens) (UniProt Q8WZA2)
# Assay: Confirmatory qHTS for antagonist of cAMP-regulated guanine nucleotide exchange factor 4 (EPAC2) (AID 1645885); further: nearly all actives have a fitted effect of over 25% in size; further: potency means the concentration at half of the fitted maximal effect
# Conditions: EPAC2 Rap1B-BODIPY-GDP exchange fluorescence, biochemical; series mostly up to 12.7 µM
row,SMILES,Potency
1,Cc1cccc(S(=O)(=O)Nc2ccc(S(=O)(=O)Nc3nccs3)cc2)c1,75.7 µM (active)
2,CCc1nc(Oc2cccc(F)c2)c2oc3ccccc3c2n1,inactive
3,CCOC(=O)c1cc2c(=O)n3ccccc3nc2n(Cc2ccco2)c1=NC(=O)c1c(F)cccc1Cl,inactive
4,CCCC(=O)OC1CC(C)N(C(=O)c2ccccc2)c2ccc(C)cc21 (centres undefined),3.38 µM (active)
5,COc1ccc(OC)c(NC(=O)CSc2nc(O)cc(=O)n2CC(C)C)c1,inactive
6,COc1cc(NC(=O)c2cccc([N+](=O)[O-])c2)ccc1NC(=O)c1ccco1,inactive
7,CCCC1=C(C(=O)OCC)C(c2ccco2)C(C#N)=C(N)O1 (centres undefined),inactive
8,O=C1CCC[C@@H]2CC(N(Cc3cc4ccccc4s3)c3ccccc3)C[C@@H]3CCN1[C@H]23 (some centres undefined),inactive
9,COc1ccc(C2C=C(c3ccc(Br)cc3)Nc3nnnn32)c(OC)c1 (centres undefined),inactive
10,CC(=O)N1CCC[C@H]1C(=O)NCC1Cc2cc(-c3cccc(OC(F)(F)F)c3)ccc2O1 (some centres undefined),44.1 µM (active)
